Compound activity: PubChem BioAssay, National Center for Advancing Translational Sciences (NCATS)
TRPML1 inh = qHTS for Inhibitors of the Human Mucolipin Transient Receptor Potential 1 (TRPML1); activity change, negative = inhibition, % (no concentration beside the values); hit rate 0.02% among 390,000; Mucolipin-1 (Homo sapiens), Q9GZU1; TRPML1-inducible cells, Ca2+ dye fluorescence, FDSS; active compounds read low; inhibition of EC80 agonist-evoked calcium signal; in the data active = activity change below about -50%; inconclusive = between about -30% and that limit;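 note: stimulus is agonist 54-4 at its EC80 concentration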
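TRPML1-DL cells, Tet-induced overnight (~16 h, 37 °C) at 1,500 cells/well, were loaded with Ca8 no-wash dye plus quencher for 45-90 min at room temperature. Compounds were pinned during FDSS kinetic reading; agonist 54-4 at EC80 (4 uM final) then added.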
TRPV1 ag = HTS Assay for Compounds that Act as Agonists of the Vanilloid Receptor 1; AID 540275, 2011; activation, % at 8.33 µM; hit rate 0.19% among 320,000; Transient receptor potential cation channel subfamily V member 1 (Homo sapiens), Q8NER1; TRPV1-expressing cells, Fluo-8 calcium influx, agonist mode; in the data active = activation above about 80%; inconclusive = between about 30% and that limit
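TRPV1-expressing cells were cultured overnight at 35.5C and loaded with Fluo-8 calcium dye for 40 to 90 min at room temperature. After a 10 s baseline, compound was added and calcium influx was read kinetically for 3 min (ex 480/em 520 nm).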
LDHA block = qHTS assay for inhibitors of human lactate dehydrogenase; purified LDHA, NADH/diaphorase-resazurin fluorescence; active compounds read low; activity change, % (values are at about 110 or 230 µM); hit rate 0.15% among 480,000; AID 1347041, 2019; in the data active = activity change below about -30%; inconclusive = mostly about -25% to -30%
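Resorufin fluorescence (ex540/em590), read at 0 and 20 min after diaphorase/resazurin addition, reports the NADH left after a 5 min room-temperature reaction of 2 nM human LDH5 with 0.06 mM NADH and 0.2 mM pyruvate.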
TRPML1 agonist = qHTS for Agonists of the Human Mucolipin Transient Receptor Potential 1 (TRPML1); Mucolipin-1 (Homo sapiens), Q9GZU1; TRPML1-expressing cells, Ca2+ dye fluorescence, FDSS; activation, % (test concentration not listed); hit rate 0.12% among 410,000; AID 624414, 2012; in the data active = activation above about 50%; inconclusive = mostly about 30% to 49%
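Calcium fluorescence on an FDSS kinetic reader gave the read-out. Tet-induced TRPML1-DL cells were plated overnight, dye-loaded (Ca8 with quencher, 45-90 min, room temperature, dark), then read 110 s after compound addition, and again 110 s after 4uM final 54-4 (EC80).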
TRPV1 PAM = HTS Assay for Compounds that Act as Potentiators of the Vanilloid Receptor 1; AID 540277, 2011; potentiation, % at 8.33 µM; hit rate 0.02% among 320,000; TRPV1-expressing cells, Fluo-8 calcium influx, capsaicin EC20 potentiation; Transient receptor potential cation channel subfamily V member 1 (Homo sapiens), Q8NER1; in the data active = potentiation above about 80%; inconclusive = between about 30% and that limit
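TRPV1-expressing cells were cultured overnight at 35.5C and loaded with Fluo-8 calcium dye for 40 to 90 min at room temperature. After a 10 s baseline, compound was added and calcium influx was read kinetically for 3 min (ex 480/em 520 nm).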
Hits are given with their value; - = inactive; ? = inconclusive; . = no result given; ! = a repeat was not active. This is a sample that favours compounds with a hit; in the whole collection about 0.41% have one here.

SMILES | TRPML1 inh | TRPV1 ag | LDHA block | TRPML1 agonist | TRPV1 PAM
CCC(=O)N1CCc2cc(S(=O)(=O)NC(CC(C)C)C(=O)NCc3cccc(OC)c3)ccc21 (stereo not drawn) | - | . | -31 | - | .
Cc1nc(Nc2cccc(O)c2)c2oc3ccccc3c2n1 | - | - | - | - | -
CN(C)c1ccc(/C=C/c2ccc3ccccc3n2)cc1 | - | - | - | 52.3! | -
CC(=O)Oc1ccc2c(c1)Oc1cc(OC(C)=O)ccc1C21OC(=O)c2ccccc21 | - | 140 | - | 113 | -
COc1ccc(C(=O)NC(NC(=S)Nc2ccc(S(N)(=O)=O)cc2)C(Cl)(Cl)Cl)cc1 (stereo not drawn) | - | - | -34 | - | -
CCN(CC)c1ccc(/C=C/C(=O)C2C(=O)C=C(C)OC2=O)cc1 (stereo not drawn) | - | 94 | - | 127 | -
Cc1ccc(CC#N)c(-c2c(CC#N)ccc(C)c2C)c1C | - | . | - | 78 | .
Cc1ccccc1OCC(O)Cn1c(N)nc2c1c(=O)n(C)c(=O)n2C (stereo not drawn) | . | . | -37 | . | .
COc1ccc(C(=O)Nc2ccc(C3(C#N)CCCC3)cc2)cc1 | - | 89 | - | - | -
O=C(O)C1CC=CCC1c1nc2ccccc2s1 (stereo not drawn) | . | . | - | . | .
O=C(Nc1ccc2oc(-c3ccc(F)cc3)cc(=O)c2c1)c1cccs1 | . | . | - | . | .
Cc1ccc(N=C2NN=C(c3cc(C)n(CC4CCCO4)c3C)CS2)cc1 (stereo not drawn) | . | . | - | . | .
O=C(CCSCc1ccc(Cl)cc1)NCc1cccnc1 | - | 81 | - | - | -
O=C(COc1ccc(Br)cc1)Nc1ccncc1 | - | ? | - | - | -
N#C/C(=C\c1ccc(N2CCOCC2)o1)C(=O)Nc1ccc(O)cc1 | - | - | - | - | -
COc1ccc2c(c1)C/C(=C\c1ccc(N(C)C)cc1)C2=O | . | . | - | 72 | .
Cc1nc2sccn2c(=O)c1Cl | - | - | - | - | -
Cc1ccc(/C=C/C(=O)NCc2ccncc2)cc1 | - | ? | - | - | -
Cc1ccc(C(=O)Nc2ccc(CCC(=O)N(C)C)cc2)cc1 | . | . | - | . | .
O=C(NCC1(c2ccccc2)CCCC1)c1ccc(Br)o1 | - | ? | - | 69.7 | -
C[C@@H]1CN([C@H](C)CO)C(=O)CCCn2cc(nn2)CO[C@H]1CN(C)S(=O)(=O)c1ccc2c(c1)OCCCO2 | - | . | -30 | - | .
CCSc1nc2n(n1)C(c1cccs1)C1=C(CCCC1=O)N2 (stereo not drawn) | . | . | - | . | .
O=C(Nc1ccc(Cl)c(S(=O)(=O)Nc2ccccc2Cl)c1)c1n[nH]c2ccccc12 | . | . | - | . | .
Cc1cc(C)c(-c2noc(C(=O)OC(C)(C)C)c2C(=O)OC(C)(C)C)c(C)c1 | - | - | - | 53 | -
CCC(C)c1ccc(NC(=O)c2ccco2)cc1 (stereo not drawn) | . | 82 | - | . | -
SMILES | TRPML1 inh | TRPV1 ag | LDHA block | TRPML1 agonist | TRPV1 PAM
COC(=O)C(C#N)c1nc2ccccc2nc1NCC(C)(C)CN(C)C (stereo not drawn) | . | . | - | . | .
O=C(Nc1ccc(Cc2ccc(NC(=O)N3CCOCC3)cc2)cc1)N1CCOCC1 | - | - | - | - | -
CCCCCCCC(=O)N/N=C(\C)c1ccc(O)cc1O | - | - | - | 57 | -
Cc1ccccc1OCC(O)Cn1c(Br)nc2c1c(=O)n(C)c(=O)n2C (stereo not drawn) | - | - | - | - | -
CNC(=O)c1ccc(NC(=O)c2ccc(C(C)(C)C)cc2)cc1 | . | . | - | . | .
COc1ccc2nc(N3CCCCC3)c(C#N)cc2c1 | - | - | - | 62 | -
Cc1ccc(CNC(=O)c2cccc3c2C(=O)c2ccc(N4CCCCC4)cc2S3(=O)=O)cc1 | - | - | - | 50 | -
CC(C)(C)c1ccc(-c2nc(-c3ccc(Br)o3)no2)cc1 | . | . | -31 | . | .
O=C(Cn1ncc2ccccc2c1=O)NCCc1ccccc1 | . | . | - | . | .
